Rows were chosen to be rich in hits. Some 0.4% of all compounds tested hit in one or more screens of this group.
GAA glycogen mod = qHTS Assay for Inhibitors and Activators of Human alpha-Glucosidase Cleavage of Glycogen | recombinant GAA, glycogen substrate, Amplex Red glucose oxidase fluorescence | Potency, µM (top dose mostly 76.4 µM), for the others: top-dose activity change, negative = inhibition, usual class: inhibitors | actives 0.38% (n = 300,000);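 note: potency is the fitted concentration of half-maximal effect; 0% = full enzyme reaction and -100% = no-enzyme basal signal; the screen sought inhibitors and activators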
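Natural-substrate format: glycogen cleavage by 4 nM human enzyme, glucose read by Amplex Red coupling (Ex 573, Em 610 nm). Normalized to enzyme and no-enzyme controls.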
GAA inhib = qHTS Assay for Inhibitors of Human alpha-Glucosidase as a Potential Chaperone Treatment of Pompe Disease | Lysosomal alpha-glucosidase (Homo sapiens), P10253 | purified human GAA, 4-MU-alpha-glucoside fluorescence | Potency, µM (series often up to 76.9 µM), without a hit: at the highest dose activity change, negative = inhibition, most hits filed as inhibitors | actives 0.005% (n = 200,000) | AID 1466, 2008;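 note: potency is the fitted concentration of half-maximal effect; plate controls were uninhibited enzyme wells for no effect and no-enzyme background for full effect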
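qHTS format, compound range up to 77 uM. Human lysosomal enzyme at 4 nM, 400 uM 4-MU glucoside substrate, pH 5.0, 20 min room temperature; fluorescence after alkaline stop gives activity normalized to controls.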
GLA inh pH 4.5 = qHTS Assay for Inhibitors of Human alpha-Galactosidase at pH 4.5. Alpha-galactosidase A (Homo sapiens), P06280. purified enzyme, 4-MU-alpha-Gal fluorescence, pH 4.5. activity change, negative = inhibition, % at 105 µM. 230,000 tested, under 10 active;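 note: 0% = full activity with enzyme and -100% = basal without enzyme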
Target sequence (P06280 whole entry, looked up): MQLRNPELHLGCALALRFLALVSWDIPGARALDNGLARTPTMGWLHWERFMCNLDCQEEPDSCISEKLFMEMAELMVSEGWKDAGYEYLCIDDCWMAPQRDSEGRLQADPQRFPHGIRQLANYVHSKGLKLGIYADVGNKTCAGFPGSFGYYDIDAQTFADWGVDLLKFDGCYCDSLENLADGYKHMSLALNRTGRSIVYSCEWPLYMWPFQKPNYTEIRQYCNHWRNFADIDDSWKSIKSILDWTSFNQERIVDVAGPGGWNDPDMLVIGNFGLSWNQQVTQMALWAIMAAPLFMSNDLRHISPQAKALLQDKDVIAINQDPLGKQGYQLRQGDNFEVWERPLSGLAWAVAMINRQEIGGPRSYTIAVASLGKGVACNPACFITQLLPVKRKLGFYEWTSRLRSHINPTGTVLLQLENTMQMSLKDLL
aGlu spleen mod = qHTS Assay for Inhibitors and Activators of Human alpha-Glucosidase From Spleen Homogenate | AID 2112, 2009 | human spleen homogenate, 4-MU-alpha-glucoside fluorescence | actives 0.006% (n = 240,000) | Lysosomal alpha-glucosidase (Homo sapiens), P10253 | Potency, µM (top dose mostly 79.9 µM), for the others: at the highest dose activity change, negative = inhibition, usual class: inhibitors;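 note: potency is the fitted concentration of half-maximal effect; 0% = enzyme with vehicle and -100% = no enzyme basal signal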
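Human spleen homogenate (1 ug) with 4-methylumbelliferyl-alpha-D-glucopyranoside (1 mM final) in 50 mM citrate/phosphate pH 5.0, 0.01% Tween-20; 40 min at 37 C. Stopped at pH 10; 4-MU fluorescence Ex 365/Em 440 nm; AC50 by Hill fit.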
GLA spleen mod = qHTS Assay for Inhibitors and Activators of Human alpha-Galactosidase From Spleen Homogenate; Alpha-galactosidase A (Homo sapiens), P06280; human spleen homogenate, 4MU-alpha-Gal fluorescence, 40 min; Potency, µM (titrated, usually from 80 µM), for inactives: at the highest dose activity change, negative = inhibition, actives largely listed as inhibitors; actives 0.008% (n = 240,000); AID 2107, 2009;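 note: potency is the fitted concentration of half-maximal effect; 0% = enzyme with vehicle and -100% = no enzyme basal signal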
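Human spleen homogenate (1 ug) was the enzyme source, with 4-methylumbelliferyl-alpha-D-galactopyranoside (1 mM final) in pH 5.0 citrate buffer with 0.01% Tween-20. Compounds were titrated; after 40 min at 37C, NaOH/glycine stop, 4-MU fluorescence read; AC50 from Hill fits.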
The depositor's hits bear a star; [ ] = another dose, or the depositor's remark. Calls come from the whole dose curve; as a rule, active = well fitted curve in the direction sought with a large enough effect; inconclusive = small, poorly fitted or top-dose-only effect, or another doubt; inactive = no such curve, though single readings can be large; an effect the other way counts as inactive or inconclusive.

What do the screens show for `CC1C(=O)NN=C1C(=O)N/N=C\C(Br)=C\c1ccccc1` (stereo not given)?
GAA glycogen mod: 25µM*; GAA inhib: 6%; GLA inh pH 4.5: 0; aGlu spleen mod: -2%; GLA spleen mod: -10%

How did C[C@@H]1/C=C\CC(=O)OC[C@H](C)C(=O)N[C@@H](Cc2ccccc2)C(=O)OC1 do in these assays?
aGlu spleen mod: 3%[17.4 µM]; GLA spleen mod: -14%[17.5 µM]

How did C=CC1=C2C=C(C3CC3)N(C3CCCCC3)C=C2C(=O)C(C)(OC(=O)c2ccco2)C1=O (stereo not given) do in these assays?
GLA inh pH 4.5: 6; aGlu spleen mod: 6%[17.4 µM]; GLA spleen mod: -3%[17.5 µM]

How did COc1cc(/C=N/Nc2nn3cnnc3c3ccccc23)ccc1O do in these assays?
GAA glycogen mod: 18µM*; GAA inhib: -10%; GLA inh pH 4.5: -15; aGlu spleen mod: 6%; GLA spleen mod: 11%

Results for CCOC(=O)NC1(NCC(C)C)Oc2ccccc2O1 ?
GAA glycogen mod: inconclusive; GAA inhib: -3%; GLA inh pH 4.5: 5; aGlu spleen mod: -4%; GLA spleen mod: 0%

What do the screens show for `COC(=O)c1[nH]c2ccc(C)cc2c1NS(=O)(=O)c1ccc(F)c(C)c1`?
GAA glycogen mod: 18µM*; GAA inhib: 3%; GLA inh pH 4.5: 0; aGlu spleen mod: 6%; GLA spleen mod: 11%

Results for CC(=O)NNC(=O)c1cc2sccc2s1 ?
GAA glycogen mod: -15%; GAA inhib: inconclusive; GLA inh pH 4.5: -14; aGlu spleen mod: 1%; GLA spleen mod: 7%

How did C#CCn1c(=O)c2c(nc(/C=C/c3cccc(OC)c3)n2C)n(CCCOP(=O)(O)O)c1=O do in these assays?
aGlu spleen mod: 11%; GLA spleen mod: inconclusive

What do the screens show for `O=Nc1ccc(NO)cc1`?
aGlu spleen mod: -16%; GLA spleen mod: -2%

Results for CC(Sc1nc(NCc2ccccc2)nc(N(C)C)n1)C(=O)Nc1ccccc1 (stereo not given) ?
GAA glycogen mod: -1%; GAA inhib: -4%; GLA inh pH 4.5: -5; aGlu spleen mod: -7%; GLA spleen mod: -5%

How did CCN(CC)c1cc(Cl)c2nonc2c1N do in these assays?
GAA glycogen mod: inconclusive; GLA inh pH 4.5: -10; aGlu spleen mod: -2%; GLA spleen mod: 7%

Results for Cc1ccccc1OCCn1cc(/C(N)=N/O)c2ccccc21 ?
GAA glycogen mod: 32µM*; GAA inhib: -8%; GLA inh pH 4.5: 5; aGlu spleen mod: -5%; GLA spleen mod: -8%

What do the screens show for `CNC(=O)CSc1cn(CC(=O)N2CCCCCC2)c2ccccc12`?
GAA glycogen mod: 50µM*

Results for CC1C(=O)NN=C1C(=O)N/N=C\c1ccc(O)cc1O (stereo not given) ?
GAA glycogen mod: -2%; GAA inhib: 0%; GLA inh pH 4.5: -4; aGlu spleen mod: -8%; GLA spleen mod: -6%

What do the screens show for `CC[C@H](C)[C@H](NC(=O)[C@H](Cc1ccccc1)NC(=O)[C@H](CC(C)C)NC(=O)[C@H](CCSC)NC(=O)[C@H](CCC(=O)O)NC(=O)[C@H](CCC(=O)O)NC(=O)[C@H](CC(=O)O)NC(=O)[C@H](CO)NC(=O)[C@@H]1CCCN1C(=O)[C@H](CCCCN)NC(=O)[C@@H](N)[C@@H](C)O)C(=O)N[C@@H](Cc1ccc(O)cc1)C(=O)NCC(=O)N[C@@H](Cc1cnc[nH]1)C(=O)N[C@@H](Cc1ccc(O)cc1)C(=O)N[C@@H](CCCCN)C(=O)N[C@@H](CCC(N)=O)C(=O)N[C@@H](C)C(=O)N[C@H](C(=O)N[C@H](C(=O)NCC(=O)N[C@@H](CC(=O)O)C(=O)N[C@H](C(=O)N[C@@H](CC(N)=O)C(=O)N[C@H](C(=O)N[C@@H](CCC(=O)O)C(=O)N[C@@H](CCCNC(=N)N)C(=O)N1CCC[C@H]1C(=O)NCC(=O)N[C@@H](CCSC)C(=O)N[C@@H](CC(C)C)C(=O)N[C@@H](CC(=O)O)C(=O)N[C@@H](Cc1ccccc1)C(=O)N[C@H](C(=O)O)[C@@H](C)O)[C@@H](C)O)[C@@H](C)CC)C(C)C)[C@@H](C)O`?
aGlu spleen mod: 1%; GLA spleen mod: -14%

What do the screens show for `CCCCc1nc2c(c3c1C[C@H](C)OC3)CN(C(=O)NCc1ccco1)CC2`?
GLA inh pH 4.5: 4; aGlu spleen mod: 8%[17.4 µM]; GLA spleen mod: 2%[17.5 µM]

Results for Cc1ccccc1Nc1c(-c2ccccn2)nc2ccccn12 ?
GAA glycogen mod: inconclusive; GAA inhib: -2%; GLA inh pH 4.5: -3; aGlu spleen mod: -1%; GLA spleen mod: -1%

How did CCOC(=O)N1CCc2c(sc(N)c2C#N)C1 do in these assays?
GAA glycogen mod: inconclusive; GLA inh pH 4.5: 6; aGlu spleen mod: -2%; GLA spleen mod: -2%

Results for COc1ccccc1CNc1ncnc2ccc(-c3ccccc3C#N)cc12 ?
aGlu spleen mod: 9%; GLA spleen mod: 4%

What do the screens show for `Cc1cc(O)c(NC(=O)c2ccco2)cc1C`?
GAA glycogen mod: 11µM*; GAA inhib: -5%; GLA inh pH 4.5: -3; aGlu spleen mod: -15%; GLA spleen mod: -6%

Results for COc1ccc(NC2CC(=O)NC2=O)cc1 (stereo not given) ?
GAA glycogen mod: 11µM*; GAA inhib: -4%; GLA inh pH 4.5: 14; aGlu spleen mod: -1%; GLA spleen mod: 1%

What do the screens show for `O=C1CC(N2CCN(c3ccc(O)cc3)CC2)C(=O)N1c1ccc2c(c1)OCO2` (stereo not given)?
GAA glycogen mod: 16µM*; GAA inhib: 12%; GLA inh pH 4.5: 0; aGlu spleen mod: 3%; GLA spleen mod: -6%

How did CCOC(=O)c1c(OCC)[nH]c2ccc(O)cc12 do in these assays?
GAA glycogen mod: 6.3µM*; GAA inhib: -4%; GLA inh pH 4.5: 5; aGlu spleen mod: -4%; GLA spleen mod: 4%

How did Nc1ccc(O)c2c(=O)cc(-c3ccccc3Cl)oc12 do in these assays?
GAA glycogen mod: 14µM*; GAA inhib: -9%[15.4 µM]; GLA inh pH 4.5: -1; aGlu spleen mod: 9%[119 µM]; GLA spleen mod: 0%[119 µM]

What do the screens show for `Cc1ccc(/C=N/c2sc3c(c2C#N)CCC3)s1`?
GAA glycogen mod: 28µM*; GAA inhib: 6%; GLA inh pH 4.5: -1; aGlu spleen mod: -3%; GLA spleen mod: 0%

Results for COc1cccc(C2=Nn3c(nnc3-c3ccccc3C)SC2)c1 ?
aGlu spleen mod: -2%; GLA spleen mod: 14%

What do the screens show for `CSCC[C@H](NC(=O)[C@@H]1CCCN1C(=O)[C@H](CCCN=C(N)N)NC(=O)[C@H](CC(C)C)NC(=O)[C@@H]1CCCN1C(=O)[C@@H](NC(=O)[C@@H](N)CCC(N)=O)C(C)C)C(=O)N[C@H](C(=O)N[C@@H](Cc1ccc(O)cc1)C(=O)N[C@@H](CCCCN)C(=O)O)[C@@H](C)O`?
aGlu spleen mod: 6%; GLA spleen mod: -3%

How did CCCCN1C[C@H](O)[C@@H](O)[C@H](O)[C@H]1CO do in these assays?
GAA glycogen mod: 2.5µM*; GAA inhib: 6.3µM*; aGlu spleen mod: 1.6µM*; GLA spleen mod: 4%

How did CCOc1ccc(N2C(=O)CC(N3CCc4ccccc43)C2=O)cc1 (stereo not given) do in these assays?
GAA glycogen mod: 14µM*; GAA inhib: -3%; GLA inh pH 4.5: 1; aGlu spleen mod: 0%; GLA spleen mod: -1%

Results for O=C1/C(=C/c2ccc(O)c(O)c2)Oc2ccccc21 ?
aGlu spleen mod: 2%; GLA spleen mod: 21%

Screening results deposited in PubChem BioAssay by National Center for Advancing Translational Sciences (NCATS).
